# Only some compounds are listed: those with a hit (about 10% of all), similar ones and a draw of the others.
# JMJD2A Tudor – qHTS Assay for Inhibitors of JMJD2A-Tudor Domain | Lysine-specific demethylase 4A (Homo sapiens), O75164 | Potency, µM (titrated, usually from 114 µM), for the others: at the highest dose activity change, negative = inhibition, usual class: inhibitors | AlphaScreen JMJD2A-Tudor / H3K4me3 peptide binding | 390,000 tested, 4.4% active; further: potency means the concentration at half of the fitted maximal effect; on the % scale 0 is the no-effect control and ±100 the full control effect; nearly all actives have a fitted effect of over 50% in size
# Target sequence (O75164 whole entry, looked up, the tested form may be a part): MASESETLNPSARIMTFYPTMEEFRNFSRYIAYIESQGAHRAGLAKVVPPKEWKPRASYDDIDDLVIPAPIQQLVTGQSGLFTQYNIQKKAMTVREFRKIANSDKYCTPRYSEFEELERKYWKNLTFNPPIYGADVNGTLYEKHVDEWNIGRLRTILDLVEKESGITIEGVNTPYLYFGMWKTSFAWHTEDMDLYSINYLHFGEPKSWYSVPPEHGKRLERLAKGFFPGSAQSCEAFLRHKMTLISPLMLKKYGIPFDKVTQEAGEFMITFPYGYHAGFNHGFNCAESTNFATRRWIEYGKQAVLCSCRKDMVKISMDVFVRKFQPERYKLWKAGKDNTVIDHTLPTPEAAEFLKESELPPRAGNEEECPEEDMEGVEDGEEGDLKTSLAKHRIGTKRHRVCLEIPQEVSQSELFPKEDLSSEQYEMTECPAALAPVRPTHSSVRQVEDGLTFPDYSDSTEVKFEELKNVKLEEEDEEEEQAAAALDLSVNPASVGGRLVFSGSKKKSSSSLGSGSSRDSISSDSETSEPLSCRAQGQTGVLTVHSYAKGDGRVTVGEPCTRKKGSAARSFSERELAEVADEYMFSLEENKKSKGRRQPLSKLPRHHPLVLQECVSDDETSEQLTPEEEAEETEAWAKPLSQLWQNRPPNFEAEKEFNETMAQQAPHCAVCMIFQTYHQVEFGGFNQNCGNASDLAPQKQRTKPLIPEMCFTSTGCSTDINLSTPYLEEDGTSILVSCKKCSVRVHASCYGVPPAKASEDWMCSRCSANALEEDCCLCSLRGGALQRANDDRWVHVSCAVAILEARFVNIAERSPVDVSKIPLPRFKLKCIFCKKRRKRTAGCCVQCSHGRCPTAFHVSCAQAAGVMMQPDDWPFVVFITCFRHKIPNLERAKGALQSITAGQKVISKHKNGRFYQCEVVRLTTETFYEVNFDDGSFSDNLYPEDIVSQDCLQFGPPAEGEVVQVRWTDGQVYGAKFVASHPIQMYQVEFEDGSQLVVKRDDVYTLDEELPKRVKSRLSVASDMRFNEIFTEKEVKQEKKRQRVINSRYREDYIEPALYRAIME
# CtBP-E1A inh – qHTS Assay for Inhibitors of the CtBP/E1A Interaction; 340,000 tested, 0.49% active; activity change, % (no concentration beside the values); AlphaScreen GST-E1A/His-CtBP binding, 1536-well; hits give low values; CtBP / adenovirus E1A interaction (AlphaScreen); in the data active means activity change below about -65%; inconclusive means mostly about -30% to -63%; further: on the % scale 0 is the no-effect control and ±100 the full control effect
#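 AlphaScreen with 125 nM GST-E1A and 125 nM His-CtBP (5X stocks) in Tris pH 8.0, 300 mM NaCl, BSA, Tween 20, TCEP. Compounds preincubated 2 h at 37 deg C, then glutathione donor/nickel acceptor beads added for 1 h at 37 deg C in dark.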
# G9a block – qHTS Assay for Inhibitors of Histone Lysine Methyltransferase G9a. Histone-lysine N-methyltransferase EHMT2 (Homo sapiens), Q96KQ7. G9a H3K9 monomethylation, AlphaScreen, 2 h. Potency, µM (doses to about 102 µM), without a hit: top-dose activity, negative = inhibition, actives largely listed as inhibitors. 350,000 tested, 8.8% active; further: potency means the concentration at half of the fitted maximal effect; on the % scale 0 is the no-effect control and ±100 the full control effect; nearly all actives have a fitted effect of over 75% in size
#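 G9a (20 nM) preincubated 15 min RT with compounds, then 500 nM biotinylated H3K9 peptide and 20 uM SAM added; 2 h RT reaction. Monomethyl-H3K9 product detected by AlphaScreen with anti-H3K9me1 antibody, streptavidin donor and anti-rabbit IgG acceptor beads.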
# BAZ2B inh – qHTS Assay for Inhibitors of BAZ2B | AlphaScreen BAZ2B-H3K14Ac peptide displacement | Potency, µM (titrated, usually from 114 µM), for the others: top-dose activity change, negative = inhibition, usual class: inhibitors | 360,000 tested, 4.4% active | Bromodomain adjacent to zinc finger domain protein 2B (Homo sapiens), Q9UIF8; further: potency means the concentration at half of the fitted maximal effect; on the % scale 0 is the no-effect control and ±100 the full control effect; nearly all actives have a fitted effect of over 60% in size
#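 BAZ2B 50 nM plus b-H3(5-23)K14Ac 50 nM, PBS pH 7.4/0.01% Tween-20, 30 min RT; compound added (max 110 uM), 30 min RT; streptavidin donor/Ni-chelate acceptor beads 10 ug/mL final, 20 min dark; AlphaScreen read.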
# Six1-Eya2 inh – qHTS Assay for Inhibitors of the Six1/Eya2 Interaction; AlphaScreen GST-Six1/His-Eya2 binding, biochemical; hits give low values; activity change, % (no concentration beside the values); 360,000 tested, 0.56% active; AID 651725, 2012; in the data active means activity change below about -65%; inconclusive means mostly about -30% to -63%; further: on the % scale 0 is the no-effect control and ±100 the full control effect
#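 Homogeneous AlphaScreen proximity assay pairing GST-Six1 with His-tagged Eya2 (added as 5X mix: 250 nM and 500 nM) in 50 mM Tris pH 8.0, 300 mM NaCl, 1 mM TCEP. Glutathione donor and nickel acceptor beads; 1 h, 37 °C, dark.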
# HP1b binding inh – HTS for Inhibitors of HP1-beta Chromodomain Interactions with Methylated Histone Tails; 390,000 tested, 0.56% active; Chromobox protein homolog 1 (Homo sapiens), P83916; AID 540317, 2011; AlphaScreen HP1-beta / biotin-H3K9me3 peptide binding; Potency, µM (doses to about 114 µM), for the others: at the highest dose activity change, negative = inhibition, hits mostly inhibitors; further: potency means the concentration at half of the fitted maximal effect; nearly all actives have a fitted effect of over 70% in size
#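 Compound inhibition of the preformed complex between 50 nM HP1-beta and 50 nM biotinylated H3K9me3 peptide was read by AlphaScreen. Buffer was PBS pH 7.4 with 0.01% Tween-20. Incubations ran 30 min at room temperature, with 10 ug/mL donor/acceptor beads.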
# Active calls of the source: *; ? = inconclusive; nt = no result given; [ ] = remark or other dose. Unless noted, the call rests on the fitted dose curve; in most records, active means well fitted inhibition curve with a large enough effect; inconclusive means small, poorly fitted or top-dose-only effect; inactive means no such curve, though single readings can be large or run the other way.
SMILES,JMJD2A Tudor,CtBP-E1A inh,G9a block,BAZ2B inh,Six1-Eya2 inh,HP1b binding inh
COc1ccc(-c2[nH]ncc2C(=O)NCc2ccccc2OC)cc1,8%,nt,14%[59 µM],7%,nt,39%
O=C(COc1ccccc1O)NNc1ccccc1,2%,8,16µM*,-4%,-2,40%
CCc1cccc(NC(=O)CN2Cc3ccccc3C2=O)c1,4%,nt,13%[59 µM],0%,nt,21%
COc1ccc(NC2CCCN(C(=O)COc3ccc(C(C)=O)cc3)C2)cc1 (centres undefined),nt,-5,nt,nt,1,nt
Clc1ccc(OCCn2ccnc2)c(Cl)c1,3.5µM*,1,?,50µM*,1,?
CCCC(=O)NC1=C(Cl)C(=O)c2ccccc2C1=O,1.8µM*,-4,nt,nt,-4,7.1µM*
CC(C)(C)OC(=O)C[C@@H]1C/C=C\C[C@H](CC(=O)NCCO)C(=O)NC[C@H](c2ccccc2)OC1=O,-13%,nt,nt,nt,4,21%
CCCCCN1C(C(=O)c2ccccc2)=C(NC(=O)c2ccccc2Cl)c2ccccc2S1(=O)=O,-27%,nt,-27%[59 µM],0%[57.1 µM],nt,21%
N#Cc1c(N)sc2c1CCN(CCc1ccccc1)C2,-20%,-3,-20%[59 µM],-3%,-2,21%
CC(NC(=O)C1CCN(S(=O)(=O)c2cccs2)CC1)c1cccc(Cl)c1 (centres undefined),-8%,2,16%[2.33 µM],7%,3,38%
CCCN(CCC(=O)Nc1cc(OC)cc(OC)c1)CC1CC1,-34%,-1,45µM*,?,2,10%
Cc1ccc(NC(=O)CN2C(=O)CCc3ccccc32)cc1C,?,nt,-37%[59 µM],79µM*,nt,-19%
CCn1ncc(/C=N\NC(=O)c2ccc3c(c2)c(C)c(C)n3Cc2ccccc2)c1C,?,-17,-13%[12.7 µM],?,-18,-8%
COc1cccc(C=Nc2ccc(N3CCOCC3)cc2)c1O,-21%,nt,?,-35%,-2,13%
COc1cccc(CNC(=O)[C@@H]2CCCN2C(=O)[C@H]2CCCCN2C(=O)c2ccccc2)c1,nt,2,nt,nt,1,nt
O=C(NCCc1ccccc1)C(=O)NCC(c1cccnc1)N1CCN(c2ccccc2F)CC1 (centres undefined),-7%,nt,-4%[59 µM],-21%,nt,13%
Cc1cccc(NC(=O)c2cc(Cl)nc3ccccc23)n1,-12%,-1,-3%,1%,-1,17%
CCN(CC)S(=O)(=O)c1ccc2c(c1)nc(CCC(=O)Nc1ccc(N3CCOCC3)cc1)n2C,-31%,0,45µM*,-30%,-1,-6%
O=C(Cn1cnc([N+](=O)[O-])c1)Nc1ccc(F)c(Cl)c1,-13%,3,50µM*,-13%,-1,4%
CCOC(=O)C1=C(C)NC(C)=C(C(=O)OCC)C1C(=O)OCC(=O)N1CCOCC1,-8%,-1,nt,nt,2,16%
Cc1nnc(N/N=C/c2ccccc2C(F)(F)F)n1N,-9%,nt,45µM*,-16%,-3,29%
Cc1ccccc1Nc1nc(=O)c2cc([N+](=O)[O-])ccc2s1,-8%,-9,35µM*,21%,-4,8%
CCOc1ccc(NC(=O)Cn2nnc(C(=O)OC)c2C(=O)OC)cc1,-10%,nt,3%[59 µM],-3%,nt,17%
C[C@@H](C(=O)NC1CCN(Cc2ccccc2)CC1)N1C(=O)N2CCc3c([nH]c4ccccc34)[C@@]2(C)C1=O,?,-12,-17%,?,-7,-11%
COC(=O)c1cc2oc(C)cc2n1CC(=O)Nc1ccc(C)cc1C,-7%,nt,-8%[59 µM],-1%,nt,25%
SMILES,JMJD2A Tudor,CtBP-E1A inh,G9a block,BAZ2B inh,Six1-Eya2 inh,HP1b binding inh
CC(C)(C)N(Cc1ccccc1)C(=O)COC(=O)CSc1ccc([N+](=O)[O-])cc1,-34%,1,40µM*,-23%,0,-9%
O=C(CCCCCC(=O)N(CCO)CCO)N(CCO)CCO,-12%[11.4 µM],2,40µM*,-2%,14,32%
COc1ccc([N+](=O)[O-])cc1/C=N/NC(=O)CNC(=O)c1cccc(F)c1,?,-70*,9%,4%,?,30%
CC(=O)c1cnc(-c2ccccn2)s1,-10%,-13,32µM*,-11%,-1,-18%
CCOc1ccc(NS(=O)(=O)c2ccc(OCC)c3ncccc23)cc1,-11%,-16,6%,-7%,-10,6%
Cc1cccc2nc(CSC(=N)N)c(Br)n12,-1%,10,8.9µM*,-31%,-8,36%
CN1CC(=O)N(CC(=O)Nc2ccc(N3CCOCC3)cc2)C1=O,-4%,nt,-51%[2.33 µM],-7%,8,27%

# Source: PubChem BioAssay (National Center for Advancing Translational Sciences (NCATS))
